According to PubChem BioAssay AID1745849 (National Center for Advancing Translational Sciences (NCATS), 2022):
The whole screen tested about 2,100 compounds, of which about 320 (15%) were called active. Not shown: some 52% with an inconclusive outcome. The call rests on the fitted dose curve; in most records, active means well fitted cell-killing curve with a large enough effect; inconclusive means small, poorly fitted or top-dose-only effect, or effect the other way; inactive means flat fitted curve, though single readings scatter. The list shows a part of the results. Entries that show only a call come without a potency.
Potency means the concentration at half of the fitted maximal effect.

Test: Viability Counterscreen for CMV-Luciferase Assay of Inhibitors of ATXN expression; further: nearly all actives have a fitted effect of over 55% in size
Conditions: HEK-293 CMV-luciferase cells viability, protease fluorescence, 24 h
Procedure, shortened: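 Luminescence read-out: SteadyGlo added, 5 min RT, measured in CMV-luciferase HEK-293 cells after 24 hr compound treatment (several concentrations). Viability counterscreen: 25 uM Gly-Phe-7-amino-4-trifluoromethylcoumarin, 30 min at 37 degree C, fluorescence ex 405/em 540 nm.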
With CCCC1CCC(c2ccc(C(=O)NN)cc2)CC1 (stereo unspecified) the Potency was “inactive”.
For O=C1C=Cc2cccc3ccc(O)c1c23, the Potency was “inactive”.
With COc1cc(/C=C2\SC(=O)N(CC(=O)Nc3ccccc3F)C2=O)cc(Cl)c1O the Potency was “inactive”.
For O=C(Nc1nc(-c2ccccn2)cs1)Nc1ccc(F)cc1F, the Potency was 11.2 µM (active).
For Cc1ccc(Cc2cnc(N3C(=N)SC(C)C3=O)s2)cc1 (stereo unspecified), the Potency was “inactive”.
In the case of N#C/C(=C\Nc1ccc2cn[nH]c2c1)c1nc(-c2ccc(Cl)cc2)cs1, the Potency is reported as “inactive”.
In the case of COc1cc(/C=C/C(O)=C/C(=O)/C=C/c2ccc(O)cc2)ccc1O, the Potency is reported as “inactive”.
With CCOc1ccc(/C=N/NC(=O)C(O)c2ccccc2)c(O)c1 (stereo unspecified) the Potency was “inactive”.
With Cc1cccc(/C=N/NC(=O)c2c(-c3ccccc3)noc2C)c1O the Potency was “inactive”.
In the case of Cc1cc(OCc2nc(N)nc(N)c2-c2ccc(Cl)c(Cl)c2)ccc1[N+](=O)[O-], the Potency is reported as “inactive”.
With COCC(=O)OC/C(O)=C(\C#N)c1nc2ccccc2[nH]1 the Potency was “inactive”.
In the case of CN(C)CCC(c1ccc(Br)cc1)c1ccccn1 (stereo unspecified), the Potency is reported as “inactive”.
With O=C(CCN1C(=O)C2CC=CCC2C1=O)Nc1nc(-c2ccc(F)c(F)c2)cs1 (stereo unspecified) the Potency was “inactive”.
With CN1C(=O)/C(=C\c2ccccc2F)Sc2ccc(C(=O)NC3CCN(Cc4ccccc4)CC3)cc21 the Potency was “inactive”.
In the case of CCOc1ccc(NC(=O)Nc2nnc(CC(=O)NCc3ccccc3)s2)cc1, the Potency is reported as “inactive”.
With COc1ccc(NC(=O)c2cc(-c3cc(Cl)ccc3OC)n[nH]2)cc1OC the Potency was 0.398 µM (active).
In the case of CCOC(=O)c1cnc(-n2nc(C)cc2C)nc1NNc1cc(C)nc(-c2ccccc2)n1, the Potency is reported as 8.91 µM (active).
With Cc1cc(SCC(=O)N/N=C/c2ccc(O)cc2O)nc2ccccc12 the Potency was 12.6 µM (active).
With COc1cc(C#Cc2c(-c3cncn3C)n(C)c3ccc(-c4cnc(N5CCOCC5)nc4)cc23)cc(OC)c1 the Potency was “inactive”.
For CC1CC2(C)Oc3ccccc3CC2C(C)C1CNCCCN(C)C (stereo unspecified), the Potency was 35.5 µM (active).
In the case of Cc1cc(Nc2cccc([N+](=O)[O-])c2)n2c(nc3ccccc32)c1C#N, the Potency is reported as 3.55 µM (active).
In the case of CS(=O)(=O)Nc1ccccc1C(=O)Nc1cc(Cl)cc(Cl)c1, the Potency is reported as “inactive”.
In the case of CCC(C)n1cnc2c(c1=O)c1nc3ccccc3nc1n2-c1ccc2c(c1)OCCO2 (stereo unspecified), the Potency is reported as “inactive”.
With CCN1C(=O)/C(=C/c2nc3ccccc3c(=O)n2-c2ccccc2)c2ccccc21 the Potency was 12.6 µM (active).
In the case of Cc1ccc(CN2CCC(c3nc4ccc(Cl)cc4[nH]3)CC2)cc1, the Potency is reported as “inactive”.
With COc1ccc(-c2csc(NC(=O)c3ccccc3NS(=O)(=O)c3ccc(F)c(F)c3)n2)cc1 the Potency was 2.24 µM (active).
